In the library only some 19% were active in any assay of this set; here they are far more common.
Gal4-VP16 FLuc: inhibits Gal4-VP16 luciferase reporter, ROR gamma counter-screen | Potency, µM (series often up to 53.6 µM), for inactives: at the top dose activity, negative = inhibition, hits mostly inhibitors | Drosophila S2 Gal4-VP16 UAS-luciferase, luminescence, 20 h | 310,000 compounds, 3.5% hits;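 further: Gal4-VP16 expression switched on by copper sulfate through the metallothionein promoter; nearly all actives have a fitted effect of over 50% in size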
TDP1 cell CPT: DT40-hTDP1 cell growth loss with CPT | chicken DT40 Tdp1-/-;hTDP1 cells + 20 nM CPT, ATP luminescence, 48 h | Potency, µM (top dose mostly 46.2 µM), for the others: at the top dose activity change, negative = growth inhibition, most hits filed as inhibitors | 420,000 compounds, 12% hits | AID 686979; further: nearly all actives have a fitted effect of over 55% in size
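Chicken DT40 Tdp1-/- cells complemented with human TDP1, 400 cells/well, exposed to compounds plus 20 nM camptothecin for at least 48 h at 37 C; viability read as ATP content by CellTiter-Glo luminescence.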
DT40 TDP1 no CPT: qHTS for Inhibitors of human tyrosyl-DNA phosphodiesterase 1 (TDP1): qHTS in cells in absence of CPT. DT40 Tdp1-/- hTDP1 cells, no CPT, ATP luminescence, 48 h. Potency, µM (titrated, usually from 46.2 µM), for the others: at the highest dose activity change, negative = growth inhibition, most hits filed as inhibitors. 420,000 compounds, 15% hits. AID 686978, 2013; further: nearly all actives have a fitted effect of over 55% in size
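Chicken DT40 Tdp1-/- cells stably complemented with human TDP1 were seeded at 400 cells/well with DMSO in place of 20 nM camptothecin. After compound pinning, cells grew at least 48 hr at 37 °C; viability read by CellTiter-Glo luminescence.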
TDP1 block: TDP1 (human) enzyme inhibition; Q9NUW8; recombinant TDP1, AlphaScreen DNA substrate cleavage; Potency, µM (doses to about 130 µM), without a hit: at the top dose activity change, negative = inhibition, usual class: inhibitors; 350,000 compounds, 0.28% hits; further: nearly all actives have a fitted effect of over 40% in size
Target sequence (Q9NUW8 whole entry, looked up): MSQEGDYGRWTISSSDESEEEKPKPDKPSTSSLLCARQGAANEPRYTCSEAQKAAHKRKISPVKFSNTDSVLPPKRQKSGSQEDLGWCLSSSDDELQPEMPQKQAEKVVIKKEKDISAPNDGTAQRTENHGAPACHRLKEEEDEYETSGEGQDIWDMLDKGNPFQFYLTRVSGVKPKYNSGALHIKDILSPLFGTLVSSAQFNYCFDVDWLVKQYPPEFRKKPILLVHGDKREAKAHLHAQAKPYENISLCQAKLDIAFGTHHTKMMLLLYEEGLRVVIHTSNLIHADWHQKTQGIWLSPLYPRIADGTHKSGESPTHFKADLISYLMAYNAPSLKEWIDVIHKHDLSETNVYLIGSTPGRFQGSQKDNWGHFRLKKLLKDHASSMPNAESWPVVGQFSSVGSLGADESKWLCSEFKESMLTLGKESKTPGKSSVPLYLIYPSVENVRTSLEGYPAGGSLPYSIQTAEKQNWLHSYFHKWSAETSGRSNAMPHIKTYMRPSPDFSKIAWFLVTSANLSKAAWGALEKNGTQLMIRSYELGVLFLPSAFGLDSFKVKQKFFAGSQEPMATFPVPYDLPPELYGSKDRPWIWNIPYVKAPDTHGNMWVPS
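Recombinant E. coli-expressed Tdp1 (1 nM) preincubated with compound 15 min at RT, then 5'-biotin/3'-phosphotyrosine-FITC DNA substrate (15 nM) added for 5 min. AlphaScreen beads (10 ug/ml) added, 10 min RT; tyrosine-FITC cleavage read as signal loss.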
RORgamma inh: inhibitors of mouse ROR gamma transcriptional activity; P51450; Drosophila S2 Gal4-RORgamma UAS-luciferase reporter, 20 h; Potency, µM (series often up to 53.6 µM), without a hit: top-dose activity change, negative = inhibition, most hits filed as inhibitors; 310,000 compounds, 5.4% hits; further: nearly all actives have a fitted effect of over 60% in size
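Using a luciferase readout, inhibitors were identified by reduced reporter activity in Drosophila cells coexpressing a copper-inducible Gal4–ROR gamma fusion and UAS-driven Photinus luciferase, incubated 20 hr after 700 uM copper sulfate.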
* = called active by the depositor; u = inconclusive; x = not tested or not shown; ! = not active in a repeat; [ ] = another dose, or the depositor's remark. The call rests on the fitted dose curve; in most records, active means well fitted curve in the direction sought with a large enough effect; inconclusive means small, poorly fitted or top-dose-only effect, or another doubt; inactive means no such curve, though single readings can be large; an effect the other way counts as inactive or inconclusive. On the % scale 0 is the no-effect control and ±100 the full control effect; potency means the concentration at half of the fitted maximal effect.

SMILES | Gal4-VP16 FLuc | TDP1 cell CPT | DT40 TDP1 no CPT | TDP1 block | RORgamma inh
CS(=O)(=O)N(CC(=O)Nc1ccccc1Sc1ccccc1)c1ccc(F)cc1 | 3.2% | -26.8% | u | 3.1% | u
CCOC(=O)c1c(S(=O)(=O)N2CCCCC2C)c(C)n(C)c1C (stereo unspecified) | -5.1% | u | 10.3µM* | 2.5% | -7.3%
O=C(O)c1nc2cc(Cl)c(Cl)cc2[nH]c1=O | -2.9% | 6.4% | -2.7% | 8.5%[56.1 µM] | -1.1%
Cc1sc2ncnc(N3CCC(C(=O)Nc4nc(-c5cccs5)cs4)CC3)c2c1C | x | 10.3µM* | 8.2µM* | 3.5% | x
COc1ccc(Cl)cc1C(=O)NNC(=O)C1COc2ccccc2O1 (stereo unspecified) | 2.6% | u | u | 4.9% | u
OC(COc1ccc2cc(Br)ccc2c1)Cn1ccnc1 (stereo unspecified) | 2.7% | u | u | x | 16.4%
Cc1n[nH]c(=S)n1-c1ccccc1 | -20.0% | -13.7% | -14.2% | 2.7% | u
Cc1[nH]c(=O)[nH]c1C(=O)CCCCC(=O)O | -2.8% | -4.1% | 0.8% | 5.7% | -7.4%
O=S(=O)(c1cccc(S(=O)(=O)N2CCCC2)c1)c1cccc(S(=O)(=O)N2CCCC2)c1 | -1.3% | 13µM* | u | -2.0% | -7.6%
CSc1nc2nc3c(c(=O)n2[nH]1)CN(Cc1ccccc1)CC3 | -3.7% | 25.9µM* | u | 5.7% | 39.8%
COc1ccc(Nc2cc(C)nc3ccc(OC)cc23)cc1 | -2.3% | -3.5% | u | x | -21.4%
CCc1ccc(S(=O)(=O)c2nnn3c2nc(NC(C)C)c2cc(Cl)ccc23)cc1 | x | u | u | 4.9% | x
COc1ccc(CCNC(=O)CCCn2c(=O)c3cccn3c3cccnc32)cc1OC | x | u | u | 5.1% | x
CCN(CC)c1ccc(/C=C/c2c(C)cnc3ccccc23)cc1 | x | u | 11.2µM* | x | x
Cc1ccc(-n2cc(CN3CCN(C(=O)c4ncn[nH]4)CC3)c(-c3ccc(F)cc3)n2)cc1 | 2.4% | u | 23.1µM* | 11.9% | -3.7%
O=S(=O)(c1cccs1)N1CCCc2cccc(O)c21 | 25.8% | -3.9% | u | 3.8% | 6.5%
CCN(CC)CCN(C(=O)c1cc2ccccc2cc1OC)c1nc2ccc(F)cc2s1 | -1.2% | 18.4µM* | u | 12.9% | u
Cc1nnc(N/N=C/c2c(Cl)cccc2Cl)n1N | u | -6.9% | -16.3% | 4.7% | u
CSc1ccccc1NC(=O)C1(C)CCN1C(=O)Cc1ccc(-c2ccccc2)cc1 (stereo unspecified) | x | u | 18.4µM* | x | x
COc1cc(OC)c(-c2cc(C(=O)O)ccc2OC)c(OC)c1 | -0.7% | 1.7% | -3.7% | 0.0% | -11.4%
CC[n+]1ccc(/C=C/c2c[nH]c3ccccc23)cc1 | 12.6µM* | 2.31µM* | 2.06µM* | x | 14.9%
Cc1ccc2[nH]c3c(=O)n(CC(=O)N(CCN(C)C)Cc4ccccc4)ncc3c2c1 | x | u | 23.1µM* | 4.2% | x
C=CCNC1=C2C[C@@H](C)C[C@H](OC)[C@H](O)[C@@H](C)/C=C(\C)[C@H](OC(N)=O)[C@@H](OC)/C=C\C=C(/C)C(=O)NC(=CC1=O)C2=O | -12.1% | 1.06µM* | 0.376µM* | 12.2% | 30.4%[10 µM]
COC(=O)C1=C(C(=O)OC)[C@]2([C@@H]3CCCCN[C@@H](Cc4ccccc4)C(=O)N3Cc3ccccc3)C=C[C@H]1O2 | x | 14.6µM* | 13µM* | x | x
CCN(CC)c1ccc(/C=C/C(=O)c2ccc(Br)cc2)cc1 | -7.0% | 16.4µM* | u | x | u
SMILES | Gal4-VP16 FLuc | TDP1 cell CPT | DT40 TDP1 no CPT | TDP1 block | RORgamma inh
Cc1ccc(-c2nc3cc(C)c(Br)c(C)n3c2Cc2ccccc2)cc1 | x | 2.31µM* | 7.31µM* | x | x
CCn1nc(NS(=O)(=O)c2ccccc2)c2cc3ccc(C)cc3nc21 | 4.2% | 3.3% | -6.1% | 5.5% | -12.2%
O=C1c2ccccc2CC[C@H]1CNCCc1ccc(O)cc1 | 11.2µM* | 13.3µM* | 13.3µM* | 7.1% | 14.1µM*
O=C(c1ccc([N+](=O)[O-])cc1)N(Cc1ccc(Cl)cc1Cl)N1C(=O)CCCC1=O | -1.3% | -11.8% | -22.0% | 6.7% | 11.6%
CC(C)CC(COCc1cccc(Cl)c1)N1CCN(C(=O)c2cccc(C(F)(F)F)c2)CCC1=O (stereo unspecified) | -3.6% | u | u | -5.3% | 1.2%
CS(=O)(=O)N1CCC(C(=O)Nc2ccccc2Br)CC1 | -3.5% | 15.2% | 5.2% | x | 1.5%
C(=N\Nc1ncnc2ccccc12)/c1ccccc1 | 1µM* | 3.66µM* | 4.61µM* | 5.9% | 2.51µM*
O=C(N/N=C/c1ccsc1)C1CC1 | -5.9% | -17.6% | -11.8% | 0.0% | 23.0%
Cc1cc(N2CCN(C)CC2)nc2ccc(NC(=O)c3cccnc3Cl)cc12 | -6.7% | -12.3% | 4.9% | 3.5% | -14.0%
O=C(Cc1ccccc1)NC1CCN(C(=O)c2ccc([N+](=O)[O-])cc2)CC1 | 16.2% | -1.9% | -13.3% | x | 30.2%
CCOc1ccc(C2CC=C(C(C)=O)CN2S(=O)(=O)c2ccc(C)cc2)cc1 (stereo unspecified) | x | 23.1µM* | 23.1µM* | x | x
COc1ccc(CCCNC(=O)C2Cc3c(-c4ccccc4)ccnc3O2)cc1 (stereo unspecified) | x | 6.51µM* | 5.8µM* | x | x
O=S(=O)(Nc1nc2n(n1)C(c1ccc(F)cc1)C=C(c1ccccc1)N2)c1ccccc1 (stereo unspecified) | x | u | 20.6µM* | 2.9% | x
COC(=O)c1cc(OC)c(OC)cc1NC(=O)C1CCC(=O)N1S(=O)(=O)c1ccc(C)cc1 (stereo unspecified) | -1.5% | 20.6µM* | 18.4µM* | 4.4% | -36.3%
CC(=O)NC(Cc1ccc(Cl)cc1)C(=O)NCC(N)C(=O)c1ccccc1 (stereo unspecified) | x | 15.8µM* | u | x | x
Cc1cc(C)cc(NS(=O)(=O)c2ccc3c(c2)c(=O)n(C)c(=O)n3C)c1 | 4.4% | 1.84µM* | 2.06µM* | 4.5% | 16.8%
Cc1ccc(-c2cc(C(F)F)nc(N3CCOCC3)n2)cc1 | -17.7%[10 µM] | 10.5% | -25.2% | u | -5.9%
CC(=O)N[C@@H](CC(=O)O)C(=O)N[C@@H](CCC(=O)O)C(=O)O | 9.0% | 10.7% | -5.6% | 15.8µM*! | 28.0%
